Values joined by “and” are separate entries in the source; they are usually repeats but may differ in a detail not shown here. Equal values may be shown once. In all, about 16,000 compounds went through this assay and about 5,700 (36%) were called active. About 24% were inconclusive and are not listed. This is one part of the list. Unmarked numbers belong to inactive results. Calls follow the shape of the dose curve; as a rule, active = well fitted curve in the direction sought with a large enough effect; inconclusive = small, poorly fitted or top-dose-only effect, or effect the other way; inactive = no such curve, though single readings can be large or run the other way.
These compounds were tested against Cytochrome P450 1A2 (Homo sapiens) (UniProt P05177) (assay: Cytochrome panel assay with activity outcomes). Conditions: recombinant CYP, pro-luciferin dealkylation, luminescence, p450-cyp1a2; series mostly up to 57.1 µM; activity, negative = inhibition: at the top concentration.
Sequence of Cytochrome P450 1A2 (Homo sapiens) (P05177 whole entry, looked up): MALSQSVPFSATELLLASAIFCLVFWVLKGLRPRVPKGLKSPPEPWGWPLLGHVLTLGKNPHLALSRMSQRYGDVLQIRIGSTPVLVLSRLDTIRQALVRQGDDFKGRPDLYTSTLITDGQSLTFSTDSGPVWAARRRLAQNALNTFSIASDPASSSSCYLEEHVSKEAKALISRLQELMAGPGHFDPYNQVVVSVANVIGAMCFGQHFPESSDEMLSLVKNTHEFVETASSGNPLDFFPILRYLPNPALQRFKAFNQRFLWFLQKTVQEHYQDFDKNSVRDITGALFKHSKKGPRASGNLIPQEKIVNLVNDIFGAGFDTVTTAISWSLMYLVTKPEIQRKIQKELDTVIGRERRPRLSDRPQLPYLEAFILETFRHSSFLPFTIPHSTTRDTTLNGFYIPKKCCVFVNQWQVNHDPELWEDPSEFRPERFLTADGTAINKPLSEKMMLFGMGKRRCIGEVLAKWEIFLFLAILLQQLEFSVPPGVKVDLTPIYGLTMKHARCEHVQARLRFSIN
% is scaled to controls: 0 for no effect and ±100 for the full control effect.

Compound | AC50 | activity, negative = inhibition
COc1ccc(NC(=O)c2ccc(COc3ccccc3)o2)cc1 | 2.51 µM (active) | –
Cn1c([N+](=O)[O-])cnc1CN1CCN(CCO)CC1 | – | 9.16% [at 2.29 µM]
CN(C)c1ccc(-c2cc(-n3ccnc3)ncn2)cc1 | 0.158 µM (active) | –
CN(C)Cc1ccccc1-c1nccc(NC2CC2)n1 | 1.58 µM (active) | –
Cc1ccccc1Cn1cnc2c(cnn2C(C)(C)C)c1=O | – | -22.5%
COCCn1c(=O)c(-c2ccc(F)cc2)nc2cnc(N3CCOCC3)nc21 | 5.01 µM (active) | –
O=C(NC1CCCCC1)c1sc(=S)n2c1[nH]c(=O)c1ccccc12 | 3.16 µM (active) | –
Cc1ccc(SCc2ccc(C(=O)NCc3ccncc3)cc2)cc1 | 0.355 µM (active) | –
COc1ccc(OC)c(NC(=O)c2cc3n(n2)C(C(F)(F)F)CC(c2ccc4c(c2)OCO4)N3)c1 (stereo not drawn) | 0.316 µM (active) | –
COc1ccccc1CN1CCC2(CCNCC2)CC1 | – | -5.13%
N=c1n(CCN2CCOCC2)c2ccccc2n1CC(=O)c1ccc(Cl)c(Cl)c1 | 1.26 µM (active) | –
CC1(C)O[C@@H]2O[C@H]([C@H](O)CO/N=C3/[C@H]4O[C@@H]4[C@@H](O)[C@H]4[C@H]3CCn3c(=O)n(-c5ccccc5)c(=O)n34)[C@@H](O)[C@@H]2O1 | – | -7.71% [at 11.4 µM]
C[C@@H](C(=O)Nc1ccc2ccccc2c1)[C@@H]1C[C@@]1(C)[C@@H](NC(=O)c1ccncc1Cl)c1ccccc1 | 25.1 µM (active) | –
C[C@@H]1NCC[C@H](CC(=O)O)[C@H]1CC(=O)O | – | -6.87% [at 11.4 µM]
c1ccc(C2CCC(N3CCC(N4CCCCC4)CC3)CC2)cc1 (stereo not drawn) | – | -5.53%
CO[C@@H]1COC(=O)[C@H](Cc2ccccc2)NC(=O)C/C=C\[C@@H](C)[C@H](OC)COC(=O)[C@@H](C)NC(=O)C/C=C\[C@H]1C | – | -3.56% [at 11.4 µM] and 1.16% [at 11.4 µM]
CCOc1nc(N2CCCCC2)nc(-n2cc(-c3ccccc3)nn2)n1 | 2.51 µM (active) | –
COC(=O)CCC(=O)Nc1cccc(C(=O)Nc2cccc(Cl)c2)c1 | 4.47 µM (active) | –
COc1ccc2c(C)cc(N3CCOCC3)nc2c1 | 2.51 µM (active) | –
CCCCOc1ccc(/C=C/C(=O)NCCc2nc3ccccc3[nH]2)cc1 | – | -24.1%
Cc1ccccc1OCC(O)Cn1c2ccccc2c2ccccc21 (stereo not drawn) | 1.78 µM (active) | –
O=C(OCn1ncc(Cl)c(Cl)c1=O)c1cccc(C(F)(F)F)c1 | 2 µM (active) | –
COc1ccc(CC(=O)O/N=C(\N)Cc2ccc(OC)cc2)cc1 | – | -29.9%
Cc1nc(NC(N)=S)sc1C(=O)Nc1ccccc1 | 8.91 µM (active) | –

Compound | AC50 | activity, negative = inhibition
O=C(O)c1cc(=O)c2c(OCC(O)COc3cccc4oc(C(=O)O)cc(=O)c34)cccc2o1 | – | 3.24% [at 25.6 µM]
Cc1sc2nc(C3CC3)nc(SCC(=O)N3CC(=O)Nc4ccccc43)c2c1C | 6.31 µM (active) | –
COCC(=O)N1CCC2(CC1)CN(Cc1ccccc1OC)C2 | – | 19.2%
FC(F)(F)c1cnc(/C=C/Nc2ccccc2Cl)c(Cl)c1 | 1.41 µM (active) | –
c1ccc2c(N3CCOCC3)nc(-c3ccoc3)nc2c1 | 1.26 µM (active) | –
CN1C(C(=O)Nc2ccccn2)=C(O)c2sccc2S1(=O)=O | – | -10.3% [at 25.6 µM]
CCN(CC)C(=O)C1CC(=O)N(c2ccc(OC)cc2)C1c1ccc(OC)cc1 (stereo not drawn) | – | -0.516%
Cc1cccc(CNc2ncnc3ccc(-c4ccc(C(=O)N(C)C)cc4)cc23)c1 | 15.8 µM (active) | –
CC(C)(C)NC(=O)Cn1nnc(-c2ccccc2NC(=O)c2cnccn2)n1 | – | -21.1%
O=C(N/N=C1/C[C@@H](O)[C@@H](O)[C@@H]2[C@@H]3C(=O)N(Cc4ccccc4)C(=O)[C@H]3CC[C@H]12)OCc1ccccc1 | – | -7.17% [at 11.4 µM]
Cc1[nH]n(C(C)(C)C)c(=O)c1Sc1ccc(Cl)cc1 | – | -0.437%
Cc1ccc(NCCC(=O)c2ccc(Cl)c(Cl)c2)cc1 | 1.26 µM (active) | –
COc1ccc(/C=C2\CCCC3C2=NN(C(=O)c2ccco2)C3c2ccc(OC)c(OC)c2)cc1OC (stereo not drawn) | – | -17.7%
CN1CCN(c2ncc3nc(-c4cccc(C#N)c4)c(=O)n(Cc4ccc(F)cc4)c3n2)CC1 | – | -15.5%
CCCCOc1ccc(C(=O)CCN2CCCCC2)cc1 | 3.16 µM (active) | –
O=C(O)CCNc1ncnc2nc[nH]c12 | – | -6.59% [at 11.4 µM]
CCSc1nnc(NC(=O)Cc2ccccc2OC)s1 | – | -9.79%
COc1ccccc1OCCN1C(=O)S/C(=C\c2ccco2)C1=O | 14.1 µM (active) | –
COc1ccc(N2CCN(Cc3nc4c(c(=O)[nH]c(=O)n4C)n3CCCc3ccccc3)CC2)cc1 | – | -8.33%
Cc1nn(C)c(Cl)c1NC(=O)OCc1ccc(Cl)cc1Cl | 5.01 µM (active) | –
C[N+](C)(C)CCOC(=O)CCC(=O)OCC[N+](C)(C)C | – | -4.51%
FC(F)(F)c1nc2ccccc2nc1N/N=C/c1ccc(Cl)cc1 | 1.41 µM (active) | –
CC(=O)c1nnn(-c2nc(N)nc(N(c3ccccc3)c3ccccc3)n2)c1C | 22.4 µM (active) | –
CS(=O)(=O)N(Cc1cc2ccccc2[nH]c1=O)C1CCCCC1 | – | -15%
